# Most compounds without a hit are left out; they make up all but 10% or so of the library.
# PNC assembly inh: perinucleolar compartment assembly inhibition; PC3M PTB-GFP, PNC prevalence imaging, 16 h; stronger effect = lower value; activity change (PNC), negative = inhibition, % at 10 µM; 140,000 tested, 3.1% active; AID 2417;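 active = readout at or below -70, meaning at least 70% loss of cells showing the perinucleolar compartment, a nuclear body marking cancer cells; inconclusive = readout between -30 and a set limit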;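 note: plate controls were DMSO wells for no effect and camptothecin positive control wells for full effect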
#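 PC3M cells stably expressing PTB-GFP, 750–1000 cells/well, treated 16 h at 37 °C with compound (23 nl of library stock), in duplicate. After paraformaldehyde fixation and Hoechst stain, imaged at 20x; PNC prevalence scored by image analysis.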
# ALDH1A1 block: blocks purified human ALDH1A1 activity | P00352 | Purified ALDH1A1, NADH fluorescence, propionaldehyde substrate | Potency, µM (titrated, usually from 75.3 µM), without a hit: at the highest dose activity, negative = inhibition, usual class: inhibitors | 220,000 tested, 7.3% active | AID 1030;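 note: potency is the fitted concentration of half-maximal effect; plate controls were no enzyme wells and a reference inhibitor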
# Target sequence (P00352 whole entry, looked up): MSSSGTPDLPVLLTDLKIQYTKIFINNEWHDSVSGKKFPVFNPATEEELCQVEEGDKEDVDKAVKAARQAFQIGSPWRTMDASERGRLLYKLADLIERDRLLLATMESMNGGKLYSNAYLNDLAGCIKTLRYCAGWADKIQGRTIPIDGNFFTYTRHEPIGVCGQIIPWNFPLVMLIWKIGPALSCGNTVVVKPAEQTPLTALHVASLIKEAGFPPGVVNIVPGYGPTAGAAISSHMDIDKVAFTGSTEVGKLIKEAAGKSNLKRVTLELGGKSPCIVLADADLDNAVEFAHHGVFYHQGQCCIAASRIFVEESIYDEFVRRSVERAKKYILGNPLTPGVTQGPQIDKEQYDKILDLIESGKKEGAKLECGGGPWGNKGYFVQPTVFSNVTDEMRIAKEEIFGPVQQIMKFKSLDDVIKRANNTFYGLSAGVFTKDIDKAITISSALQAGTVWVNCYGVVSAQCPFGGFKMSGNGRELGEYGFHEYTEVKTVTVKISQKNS
# Luc counter: Kinase-Glo luciferase inhibition (counter-screen); Kinase-Glo luciferase, ATP luminescence, 8 min; Potency, µM (top dose mostly 38.3 µM), without a hit: at the top dose activity change, negative = inhibition, most hits filed as inhibitors; 200,000 tested, 0.28% active; active = well fitted inhibition curve with a large enough effect; inconclusive = small, poorly fitted or top-dose-only effect; note: potency is the fitted concentration of half-maximal effect; nearly all actives have a fitted effect of over 60% in size
#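 Compound is pinned into ATP-containing buffer (10 uM ATP, imidazole pH 7.2, 7 mM MgCl2). Kinase-Glo luciferase reagent is then added. Light output is recorded following an 8-min room-temperature incubation.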
# HPGD inh: blocks human HPGD enzyme activity; P15428; purified HPGD, NADH fluorescence kinetic, PGE2 substrate; Potency, µM, without a hit: at the highest dose activity change, negative = inhibition, hits mostly inhibitors; 150,000 tested, 4.3% active; note: potency is the fitted concentration of half-maximal effect
# Target sequence (P15428 whole entry, looked up): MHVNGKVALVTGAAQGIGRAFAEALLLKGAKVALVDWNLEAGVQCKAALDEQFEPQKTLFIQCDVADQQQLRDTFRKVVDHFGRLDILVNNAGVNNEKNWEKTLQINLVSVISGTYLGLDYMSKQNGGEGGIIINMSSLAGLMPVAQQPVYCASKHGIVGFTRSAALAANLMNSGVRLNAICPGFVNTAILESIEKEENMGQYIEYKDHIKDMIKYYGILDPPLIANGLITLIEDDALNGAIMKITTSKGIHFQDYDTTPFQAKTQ
#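 NADH formation kinetics: reaction with 30 uM PGE2 and 1 mM NAD+ (final), 20 nM enzyme, Tris-HCl pH 8 with Tween 20, after 15 min compound preincubation at room temperature. Fluorescence change, last versus first of five reads.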
# Lamin A splicing: modulators of lamin A splicing | HeLa LMNA splicing GFP/RFP minigene ratio, 48 h | Potency, µM (highest dose often 46.1 µM), for the others: top-dose ratio change, negative = inhibition, usual class: inhibitors | AID 1487 | 200,000 tested, 0.01% active; active = well fitted inhibition curve with a large enough effect in the signal ratio, with a control signal flat, not every such curve was filed as active; inconclusive = small, poorly fitted or top-dose-only effect, or effect the other way, or a change in a side signal; the % refers to the signal ratio; note: potency is the fitted concentration of half-maximal effect
#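 S3 HeLa stable clones carrying a lamin A-EGFP splicing minigene plus DsRed2 were seeded at 600 cells/well in Opti-MEM with 2% FBS, pin-dosed and incubated 48 h at 37°C. Acumen cytometry (488 nm) gave the GFP/RFP total-intensity ratio.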
# Active calls of the source: *; ? = inconclusive; / = no result shown; [ ] = dose if it differs, or a comment. Unless noted, calls come from the whole dose curve; as a rule, active = well fitted inhibition curve with a large enough effect (not every such curve was filed as active); inconclusive = small, poorly fitted or top-dose-only effect, or another doubt; inactive = no such curve, though single readings can be large or run the other way. Unless noted, % is set by controls: 0 for no effect and ±100 for the full control effect.
SMILES,PNC assembly inh,ALDH1A1 block,Luc counter,HPGD inh,Lamin A splicing
CCOC(=O)CSc1nc2c(sc3ccccc32)c(=O)n1CCCN1CCOCC1,55.0,14.1µM*,5.5%,-21.5%,-8.0%
COc1cc(NC(=S)NC(=O)c2ccccc2F)ccc1NC(=O)c1cccs1,/,?,0.5%,/,/
Cc1ccc(NC(=O)CN2C(=O)CCc3cc(S(=O)(=O)N4CCOCC4)ccc32)cc1N(C)C,/,/,/,/,2.7%[46 µM]
O=c1cc(-c2ccccc2O)oc2c(O)c(O)ccc12,/,2.51µM*,-4.2%,10µM*,/
C[n+]1ccccc1/C=N/O,25.0,-4.9%,-6.5%,-12.6%,-3.1%
Cn1c(=O)c2c(SCc3cccnc3)nc(CC(C)(C)C)nc2n(C)c1=O,?,0.891µM*,-3.1%,-17.8%,?
CCOc1ccc(NC(=O)CC2C(=O)N(CC)C(=S)N2CCNC(C)=O)cc1 (stereo not drawn),10.8,-6.7%,1.4%,-6.5%,-3.2%
CCOc1ccc(CC(=O)C2=C(N3CCOCC3)CC(C)(C)CC2=O)cc1OCC,/,39.8µM*,3.0%,/,12.6%[46 µM]
O=C(NCc1ccccc1Cl)c1c2c(nc3ccccc13)C(=O)N(C1CCCCC1)C2,/,/,/,/,-15.9%[46 µM]
C#CCn1c(=NC(=O)c2ccc(S(=O)(=O)N3CCc4ccccc4C3)cc2)sc2cc(S(N)(=O)=O)ccc21,-134.0*,?,2.8%,?,?
Oc1c(Br)cc(Br)cc1CN(Cc1cc(Br)cc(Br)c1O)C1CCCCC1,/,8.1%[13.5 µM],-6.4%[7.66 µM],-14.5%,/
Cn1cccc1Cc1nnc(SCC(=O)NCc2ccco2)n1-c1ccc(F)cc1,34.2,12.6µM*,-1.3%,-5.4%,-4.5%
Cc1[nH]c(-c2ccco2)nc1C(=O)O,50.2,-1.4%,-11.7%,-6.3%,-1.8%
C=C1C2CC[C@]3(CCC4[C@@]5(C)CCC[C@@]4(CN(CCO)C5)[C@@H]3C2)[C@@H]1O (stereo partly drawn),/,-4.1%,1.5%,-2.5%,/
Cc1cccc(NC(=O)c2cc(NC(=O)C3CCCCC3C(=O)O)ccc2N2CCCCC2)c1 (stereo not drawn),-6.6,17.8µM*,-2.7%,0.9%,-5.3%
O=C(Cn1c(COc2ccccc2)nc2ccccc21)Nc1cc(Cl)cc(Cl)c1,-100.0*,3.6%,-2.2%,1.3%,-11.9%
NC(=O)C1(N2CCCCC2)CCN(C(=O)CSc2nc3ccccc3s2)CC1,?,25.1µM*,0.4%,-24.5%,-3.1%
O=C(NCC(c1ccco1)S(=O)(=O)c1cccs1)c1c(F)cccc1F (stereo not drawn),/,/,/,/,-3.6%[46 µM]
Nc1c(C(=O)C2CC2)sc2nc(-c3ccccc3)cc(C(F)(F)F)c12,39.1,?,-1.5%,28.2µM*,-4.9%
O=S(=O)(NCc1nc2cccnc2n1Cc1ccc(F)cc1)c1ccc2c(c1)CCCC2,/,/,/,/,16.5%[46 µM]
CN(C(=O)CSc1nc2ccc(NC(=O)c3cccc(F)c3)cc2s1)c1ccccc1,/,/,/,/,-9.0%[46 µM]
c1ccc2nc(-c3ccc4c(c3)OCO4)ccc2c1,/,?,-26.4%,/,?
CO[C@@H]1COC(=O)[C@H](C)NC(=O)[C@@H](C)COC(=O)CCC[C@H]1C,/,-1.2%[13.5 µM],/,/,/
N#Cc1cccc(NC(=O)N2CCCC3(CCN(C(=O)c4cccc(F)c4)CC3)C2)c1,/,-10.8%,-1.6%,-4.3%,/
CC1=NN(c2ccc(F)cc2)C(=O)C1C(c1cccc(O)c1)c1c(C)[nH]n(-c2ccc(F)cc2)c1=O (stereo not drawn),3.6,8.91µM*,-0.8%,17.8µM*,7.2%
SMILES,PNC assembly inh,ALDH1A1 block,Luc counter,HPGD inh,Lamin A splicing
COc1ccc(NC(=O)N2CC3(CCN(C(=O)c4cnccn4)CC3)C2)cc1,/,4.4%,-1.8%,-7.0%,/
COc1ccc(C(=O)N2CCC3(CC2)CN(c2ccc(-c4ccccc4)cc2)C3)cc1,/,0.5%,-2.3%,-4.3%,/
CC1CCN(CCCn2c(=S)[nH]c3ccccc3c2=O)CC1,?,3.3%,-5.2%,-12.4%,8.9%
CCOc1ccc(NC(=O)CSC(N)=O)cc1,24.2,2µM*,-1.0%,-16.4%,6.7%
Cc1ccc(NC(=O)c2cc(C)n(-c3ccccc3)c2C)cc1,?,?,-15.8%,20µM*,?
Cc1ccc(N=C2C(=S)N(c3ccc(C)cc3)C(=N)N2/N=C/c2ccc(Cl)cc2)cc1,-25.2,?,-10.1%,35.5µM*,-12.3%
O=C(/C=C/c1ccccn1)c1cc(Br)ccc1O,/,22.4µM*,/,/,/
Oc1ccc(/C=N/N=C(c2ccccc2)c2ccccc2)c(O)c1O,-28.1,7.08µM*,4.8%,15.8µM*,?
CC[N+]1(C)[C@@H]2CC[C@H]1CC(OC(=O)[C@H]1CC[C@@](C(=O)OC3C[C@H]4CC[C@@H](C3)[N+]4(C)CC)(c3ccccc3)c3ccccc31)C2 (stereo partly drawn),/,1.5%[20.9 µM],1.4%[17.1 µM],-1.3%,-15.6%
CC(=O)c1cccc(NC(=O)C2CCN(S(=O)(=O)c3ccc4c(c3)CCCN4C(C)=O)CC2)c1,/,/,/,/,7.8%[46 µM]
COc1ccc2nc3sc(C(=O)NCc4cccs4)c(N)c3cc2c1,36.2,3.98µM*,-8.4%,?,?
Cc1ccc(CN2CCN(/N=C/c3cccs3)CC2)cc1,-98.6*,2.7%,-1.6%,-8.3%,-7.5%
CC(=O)NC(CCC(=O)O)C(=O)O (stereo not drawn),/,3.3%,-7.5%,-15.3%,/
Cc1ccccc1Nc1nc(N)nc(COC(=O)c2cccc(S(=O)(=O)NCc3ccccc3)c2)n1,66.3,11.0%,-0.9%,28.2µM*,-8.9%
Cc1ccc(S(=O)(=O)NCCCCCC(=O)Nc2ccccc2)cc1,39.2,11.2µM*,-0.7%,-2.3%,?
O=C(CN1N=C(c2ccccc2)CCC1=O)NCc1ccc(F)cc1Cl,/,/,/,/,-11.2%[46 µM]
Cc1scc(-c2n[nH]c(=S)n2C(C)c2ccccc2)c1C (stereo not drawn),-13.5,?,0.0%,25.1µM*,?
N#Cc1ccc(CN2CCC3(CC2)CCN(C(=O)c2cc(C(F)(F)F)cc(C(F)(F)F)c2)CC3)cc1,/,1.2%,-0.4%,-4.6%,/
O=C(NCc1cccnc1)c1ccc(Cl)c(Cl)c1,?,1.9%,0.1%,-3.1%,10.4%
Nc1ccc(O)c(C(=O)O)c1,/,?,-4.0%[17.1 µM],11.2µM*,?
CC(=O)OC1CC2C(C)(C)C(O)CC[C@@]2(C)C2CC[C@@]3(C)C(c4ccoc4)OC(=O)C4O[C@@]43[C@]12C (stereo partly drawn),/,-12.0%,-0.3%,-1.8%,24.0%
O=c1c2c3c(sc2nnn1Cc1ccc(F)cc1)CCCC3,/,/,/,/,-18.9%[46 µM]
CCCC(=O)Nc1cc(-c2nn(C)c(=O)c3ccccc23)ccc1N1CCOCC1,25.3,28.2µM*,2.6%,-12.9%,9.1%
Cn1ncc2c(Nc3cccc(C#N)c3)ncnc21,/,/,/,/,-4.8%[46 µM]
COc1ccc2cc(C#N)c(SCC(=O)N3CCCC3)nc2c1,-14.5,?,-0.3%,-23.7%,9.1%
SMILES,PNC assembly inh,ALDH1A1 block,Luc counter,HPGD inh,Lamin A splicing
CCOc1ccc(CNC(=O)CS(=O)(=O)c2cccc3nsnc23)cc1,/,/,/,/,14.0%[46 µM]
Cc1cc(C)c(NC(=O)CSc2nccn2C)c(C)c1,-17.1,-7.3%,-0.1%,6.31µM*,4.0%
Cc1cccc(N2C(=O)N(Cc3ccc(C(C)(C)C)cc3)c3ccccc3S2(=O)=O)c1,/,/,/,/,-15.8%[46 µM]
O=C(NCc1ccco1)c1cc2c(s1)CCCCC2,-21.2,28.2µM*,-8.6%,15.8µM*,2.0%
C=CC[C@@H]1C=C[C@H](Oc2ccc(C)cc2)[C@H](COC(=O)NCc2cccc3ccccc23)O1,/,-3.9%[13.5 µM],/,/,/
COC(=O)NC(/C=C/c1ccccc1)C(C(C)=O)C(=O)OC (stereo not drawn),/,-3.3%,-1.1%,-8.7%,/

# Bioassay records from PubChem BioAssay.
